# Test results published in article PMC7862700, “An all-to-all approach to the identification of sequence-specific readers for epigenetic DNA modifications on cytosine”.
# Key:
# Test in all cases: DAPPL (digital affinity profiling via proximity ligation, sequencing); 10 mM Tris-HCl pH 7.5, 50 mM NaCl, 1 mM DTT, 4% glycerol, room temperature, 30 min; GST-TFs on glutathione beads, 16-mer random dsDNA library, 0.1% formaldehyde crosslink after washing; high values mean tight binding
# FLI1 = biological target: T1, FLI1 (Homo sapiens, UniProt Q01543 1-452); details: protein: recombinant; tags: N-terminal GST; dsDNA, one strand shown
# T1 sequence: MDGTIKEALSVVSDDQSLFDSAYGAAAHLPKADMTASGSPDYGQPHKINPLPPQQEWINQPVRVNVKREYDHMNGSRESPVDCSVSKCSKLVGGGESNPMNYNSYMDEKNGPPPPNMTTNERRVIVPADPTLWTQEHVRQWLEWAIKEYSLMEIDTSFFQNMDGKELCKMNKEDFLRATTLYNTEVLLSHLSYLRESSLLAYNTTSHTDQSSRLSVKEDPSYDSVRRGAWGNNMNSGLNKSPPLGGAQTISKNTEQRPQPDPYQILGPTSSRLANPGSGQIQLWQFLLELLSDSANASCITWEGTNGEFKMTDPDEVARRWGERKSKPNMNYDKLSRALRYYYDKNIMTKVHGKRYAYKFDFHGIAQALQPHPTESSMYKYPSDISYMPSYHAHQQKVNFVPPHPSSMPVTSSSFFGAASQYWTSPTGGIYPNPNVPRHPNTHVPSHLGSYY
# In short: (§1)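 A tag-only sample was pooled with DNA-barcoded human transcription factors that had been expressed in yeast as GST fusions and captured on glutathione beads. The pools were incubated for 30 min at room temperature with 200 nmole of a random double-stranded 16-mer DNA library in Tris/NaCl/DTT/glycerol buffer, then washed, crosslinked with 0.1% formaldehyde, proximity-ligated (BsaI/T4 ligase, 1 h, 37 °C), PCR-amplified and sequenced on an Illumina NextSeq500. Binding signal is each hexamer's read frequency for a factor divided by its frequency for the tag-only sample.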
# ELK1 = biological target: T2, ELK1 (Homo sapiens, UniProt P19419 1-428); details: protein: recombinant; tags: N-terminal GST; dsDNA, one strand shown
# T2 sequence: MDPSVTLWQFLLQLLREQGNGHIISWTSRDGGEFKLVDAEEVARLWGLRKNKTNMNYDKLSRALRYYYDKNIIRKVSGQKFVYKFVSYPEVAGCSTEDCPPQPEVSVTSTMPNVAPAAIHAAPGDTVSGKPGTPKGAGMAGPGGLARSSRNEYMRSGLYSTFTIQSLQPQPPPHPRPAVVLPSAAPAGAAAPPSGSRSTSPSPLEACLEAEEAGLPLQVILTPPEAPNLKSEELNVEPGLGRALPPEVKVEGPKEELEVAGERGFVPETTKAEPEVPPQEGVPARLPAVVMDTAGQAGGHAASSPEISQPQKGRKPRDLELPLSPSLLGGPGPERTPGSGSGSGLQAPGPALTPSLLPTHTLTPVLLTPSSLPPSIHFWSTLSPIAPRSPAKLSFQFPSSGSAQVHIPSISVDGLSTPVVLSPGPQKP
# In short: as §1
# GABPA = biological target: T3, GABPA (Homo sapiens, UniProt Q06546 1-454); details: protein: recombinant; tags: N-terminal GST; dsDNA, one strand shown
# T3 sequence: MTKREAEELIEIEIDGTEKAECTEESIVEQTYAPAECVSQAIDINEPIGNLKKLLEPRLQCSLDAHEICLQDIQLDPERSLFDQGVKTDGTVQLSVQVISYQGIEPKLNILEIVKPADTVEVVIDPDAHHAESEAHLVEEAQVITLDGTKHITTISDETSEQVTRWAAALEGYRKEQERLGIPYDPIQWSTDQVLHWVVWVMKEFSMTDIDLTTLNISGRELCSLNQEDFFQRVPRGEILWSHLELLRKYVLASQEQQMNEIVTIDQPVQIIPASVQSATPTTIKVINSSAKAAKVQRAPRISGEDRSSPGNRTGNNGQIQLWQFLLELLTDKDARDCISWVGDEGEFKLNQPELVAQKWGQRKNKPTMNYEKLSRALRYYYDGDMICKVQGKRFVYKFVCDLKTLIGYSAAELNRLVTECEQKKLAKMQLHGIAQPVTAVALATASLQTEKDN
# In short: as §1
# ERG = biological target: T4, ERG (Homo sapiens, UniProt P11308 1-479); details: protein: recombinant; tags: N-terminal GST; dsDNA, one strand shown
# T4 sequence: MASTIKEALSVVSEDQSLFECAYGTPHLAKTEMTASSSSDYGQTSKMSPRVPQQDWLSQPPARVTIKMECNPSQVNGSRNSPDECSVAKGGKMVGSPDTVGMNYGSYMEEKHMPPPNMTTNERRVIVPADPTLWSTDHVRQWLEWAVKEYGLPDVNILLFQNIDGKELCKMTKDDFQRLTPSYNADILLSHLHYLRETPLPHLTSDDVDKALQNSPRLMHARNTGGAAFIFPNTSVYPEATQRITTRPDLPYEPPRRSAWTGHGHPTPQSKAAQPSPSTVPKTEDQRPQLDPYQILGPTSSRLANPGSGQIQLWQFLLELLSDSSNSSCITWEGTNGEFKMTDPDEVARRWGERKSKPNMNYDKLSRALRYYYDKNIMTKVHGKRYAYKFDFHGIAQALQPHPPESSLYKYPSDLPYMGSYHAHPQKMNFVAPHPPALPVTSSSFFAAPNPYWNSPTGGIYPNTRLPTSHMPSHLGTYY
# In short: as §1
# ELF1 = ELF1 (Homo sapiens, UniProt P32519 1-619); details: protein: recombinant; tags: N-terminal GST; dsDNA, one strand shown
# Sequence of ELF1 (P32519 whole entry): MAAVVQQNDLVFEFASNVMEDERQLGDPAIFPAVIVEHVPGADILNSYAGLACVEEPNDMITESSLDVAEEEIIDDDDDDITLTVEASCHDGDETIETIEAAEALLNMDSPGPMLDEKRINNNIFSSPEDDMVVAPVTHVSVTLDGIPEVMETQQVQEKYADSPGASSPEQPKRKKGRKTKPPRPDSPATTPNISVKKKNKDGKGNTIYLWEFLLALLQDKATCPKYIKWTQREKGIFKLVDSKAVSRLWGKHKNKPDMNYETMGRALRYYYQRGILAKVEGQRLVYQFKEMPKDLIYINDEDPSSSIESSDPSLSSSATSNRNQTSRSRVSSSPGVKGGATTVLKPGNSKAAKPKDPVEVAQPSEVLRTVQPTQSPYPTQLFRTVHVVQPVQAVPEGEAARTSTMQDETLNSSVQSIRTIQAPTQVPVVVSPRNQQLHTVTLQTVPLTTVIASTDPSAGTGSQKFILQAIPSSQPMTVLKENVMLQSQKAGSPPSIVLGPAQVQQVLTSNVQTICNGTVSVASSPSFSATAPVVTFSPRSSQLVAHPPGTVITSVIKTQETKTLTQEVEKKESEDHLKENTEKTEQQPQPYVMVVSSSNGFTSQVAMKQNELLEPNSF
# In short: as §1
# EHF = biological target: T5, EHF (Homo sapiens, UniProt Q9NZC4 1-300); details: protein: recombinant; tags: N-terminal GST; dsDNA, one strand shown
# T5 sequence: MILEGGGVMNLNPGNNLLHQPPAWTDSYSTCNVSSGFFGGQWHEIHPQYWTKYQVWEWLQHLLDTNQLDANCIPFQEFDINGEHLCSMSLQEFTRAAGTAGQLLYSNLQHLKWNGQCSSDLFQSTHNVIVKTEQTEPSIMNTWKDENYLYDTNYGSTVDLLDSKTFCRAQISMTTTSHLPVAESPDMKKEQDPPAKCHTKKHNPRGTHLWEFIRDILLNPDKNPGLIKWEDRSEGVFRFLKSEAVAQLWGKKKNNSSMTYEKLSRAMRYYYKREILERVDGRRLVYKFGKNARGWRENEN
# In short: as §1
# SPI1 = SPI1 (Homo sapiens, UniProt P17947 1-270); details: protein: recombinant; tags: N-terminal GST; dsDNA, one strand shown
# In short: as §1
# SPIB = SPIB (Homo sapiens, UniProt Q01892 1-262); details: protein: recombinant; tags: N-terminal GST; dsDNA, one strand shown
# Sequence of SPIB (Q01892 whole entry): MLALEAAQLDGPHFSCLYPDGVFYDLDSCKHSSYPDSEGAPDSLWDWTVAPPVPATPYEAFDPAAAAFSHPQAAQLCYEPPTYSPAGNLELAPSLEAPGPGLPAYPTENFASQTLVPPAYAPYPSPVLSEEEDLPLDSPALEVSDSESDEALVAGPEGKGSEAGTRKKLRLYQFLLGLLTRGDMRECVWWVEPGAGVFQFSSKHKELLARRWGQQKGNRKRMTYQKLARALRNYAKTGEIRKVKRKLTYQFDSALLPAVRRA
# In short: as §1
# ELK3 = biological target: T6, ELK3 (Homo sapiens, UniProt P41970 1-407); details: protein: recombinant; tags: N-terminal GST; dsDNA, one strand shown
# T6 sequence: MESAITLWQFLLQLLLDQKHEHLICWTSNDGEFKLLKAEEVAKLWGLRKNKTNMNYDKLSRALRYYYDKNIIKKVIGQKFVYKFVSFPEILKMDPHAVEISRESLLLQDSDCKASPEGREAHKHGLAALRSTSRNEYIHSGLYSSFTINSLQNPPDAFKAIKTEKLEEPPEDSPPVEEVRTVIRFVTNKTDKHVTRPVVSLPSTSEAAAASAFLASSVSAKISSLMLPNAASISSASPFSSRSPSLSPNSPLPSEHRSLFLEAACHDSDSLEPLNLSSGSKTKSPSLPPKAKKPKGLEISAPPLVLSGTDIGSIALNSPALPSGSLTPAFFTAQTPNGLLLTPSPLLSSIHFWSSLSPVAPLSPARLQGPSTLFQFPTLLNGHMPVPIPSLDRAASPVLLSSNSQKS
# In short: as §1
# FEV = biological target: T7, FEV (Homo sapiens, UniProt Q99581 1-238); details: protein: recombinant; tags: N-terminal GST; dsDNA, one strand shown
# T7 sequence: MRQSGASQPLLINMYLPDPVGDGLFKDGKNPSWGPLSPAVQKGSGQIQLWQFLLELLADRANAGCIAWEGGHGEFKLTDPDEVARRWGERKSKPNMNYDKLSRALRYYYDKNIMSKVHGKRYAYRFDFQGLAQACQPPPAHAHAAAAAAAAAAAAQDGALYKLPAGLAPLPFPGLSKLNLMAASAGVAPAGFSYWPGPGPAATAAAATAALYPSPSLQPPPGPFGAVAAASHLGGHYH
# In short: as §1
# ETV5 = ETV5 (Homo sapiens, UniProt P41161 1-510); details: protein: recombinant; tags: N-terminal GST; dsDNA, one strand shown
# Sequence of ETV5 (P41161 whole entry): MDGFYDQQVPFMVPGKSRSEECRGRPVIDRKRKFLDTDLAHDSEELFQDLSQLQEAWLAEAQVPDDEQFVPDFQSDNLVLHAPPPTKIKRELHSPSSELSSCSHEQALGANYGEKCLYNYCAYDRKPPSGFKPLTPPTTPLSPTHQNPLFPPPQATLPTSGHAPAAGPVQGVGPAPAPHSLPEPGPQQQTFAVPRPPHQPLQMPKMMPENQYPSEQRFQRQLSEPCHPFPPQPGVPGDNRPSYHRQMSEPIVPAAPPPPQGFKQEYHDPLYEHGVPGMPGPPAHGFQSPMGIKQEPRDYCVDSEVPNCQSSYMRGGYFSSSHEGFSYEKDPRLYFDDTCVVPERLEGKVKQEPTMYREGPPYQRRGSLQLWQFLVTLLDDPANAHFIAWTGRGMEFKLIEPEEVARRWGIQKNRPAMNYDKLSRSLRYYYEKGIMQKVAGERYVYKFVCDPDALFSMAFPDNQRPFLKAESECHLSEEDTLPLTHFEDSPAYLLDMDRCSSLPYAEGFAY
# In short: as §1
# HSF1 = HSF1 (Homo sapiens, UniProt Q00613 1-529); details: protein: recombinant; tags: N-terminal GST; chain copies: 3; dsDNA, one strand shown
# Sequence of HSF1 (Q00613 whole entry): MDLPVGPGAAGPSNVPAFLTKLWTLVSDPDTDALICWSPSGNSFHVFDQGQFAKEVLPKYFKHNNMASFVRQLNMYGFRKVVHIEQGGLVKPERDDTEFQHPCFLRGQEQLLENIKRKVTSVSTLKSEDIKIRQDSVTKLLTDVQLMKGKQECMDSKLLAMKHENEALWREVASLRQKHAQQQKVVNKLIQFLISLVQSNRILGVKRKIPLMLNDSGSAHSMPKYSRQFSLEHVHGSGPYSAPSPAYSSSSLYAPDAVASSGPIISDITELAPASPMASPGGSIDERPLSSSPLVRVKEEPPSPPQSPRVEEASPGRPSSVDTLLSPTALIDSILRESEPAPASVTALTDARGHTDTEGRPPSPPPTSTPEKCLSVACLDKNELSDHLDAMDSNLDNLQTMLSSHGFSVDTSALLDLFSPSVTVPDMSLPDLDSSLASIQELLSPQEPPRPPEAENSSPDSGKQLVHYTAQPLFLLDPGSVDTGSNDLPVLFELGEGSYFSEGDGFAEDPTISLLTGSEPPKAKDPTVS
# In short: as §1
# SPIC = biological target: T8, SPIC (Homo sapiens, UniProt Q8N5J4 1-248); details: protein: recombinant; tags: N-terminal GST; dsDNA, one strand shown
# T8 sequence: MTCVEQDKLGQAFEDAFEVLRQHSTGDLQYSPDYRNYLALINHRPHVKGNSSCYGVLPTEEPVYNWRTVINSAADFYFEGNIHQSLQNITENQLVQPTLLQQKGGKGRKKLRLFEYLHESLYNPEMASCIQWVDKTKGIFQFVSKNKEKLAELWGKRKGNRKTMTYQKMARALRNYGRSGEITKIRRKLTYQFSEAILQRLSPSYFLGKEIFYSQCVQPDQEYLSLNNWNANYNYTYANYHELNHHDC
# In short: as §1
# ELF4 = ELF4 (Homo sapiens, UniProt Q99607 1-663); details: protein: recombinant; tags: N-terminal GST; dsDNA, one strand shown
# Sequence of ELF4 (Q99607 whole entry): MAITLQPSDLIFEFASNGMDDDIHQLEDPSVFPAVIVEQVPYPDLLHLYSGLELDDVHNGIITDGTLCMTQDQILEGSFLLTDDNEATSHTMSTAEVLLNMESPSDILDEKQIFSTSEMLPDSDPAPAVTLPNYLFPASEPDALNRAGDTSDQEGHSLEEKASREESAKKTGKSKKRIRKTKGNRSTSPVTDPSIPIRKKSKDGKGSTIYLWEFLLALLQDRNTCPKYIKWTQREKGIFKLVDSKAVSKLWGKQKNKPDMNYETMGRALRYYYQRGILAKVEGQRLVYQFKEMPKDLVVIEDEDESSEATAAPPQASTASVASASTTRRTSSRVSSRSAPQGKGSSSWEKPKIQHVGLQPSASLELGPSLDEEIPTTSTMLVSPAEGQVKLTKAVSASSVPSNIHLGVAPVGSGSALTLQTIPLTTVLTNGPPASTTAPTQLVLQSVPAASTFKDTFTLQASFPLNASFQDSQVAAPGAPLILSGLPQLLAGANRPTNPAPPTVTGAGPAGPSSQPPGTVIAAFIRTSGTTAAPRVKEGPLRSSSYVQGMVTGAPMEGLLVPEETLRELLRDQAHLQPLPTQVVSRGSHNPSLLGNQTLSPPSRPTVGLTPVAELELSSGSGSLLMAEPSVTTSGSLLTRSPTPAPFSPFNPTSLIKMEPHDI
# In short: as §1
# ELK4 = biological target: T9, ELK4 (Homo sapiens, UniProt P28324-2 1-405); details: protein: recombinant; tags: N-terminal GST; dsDNA, one strand shown
# T9 sequence: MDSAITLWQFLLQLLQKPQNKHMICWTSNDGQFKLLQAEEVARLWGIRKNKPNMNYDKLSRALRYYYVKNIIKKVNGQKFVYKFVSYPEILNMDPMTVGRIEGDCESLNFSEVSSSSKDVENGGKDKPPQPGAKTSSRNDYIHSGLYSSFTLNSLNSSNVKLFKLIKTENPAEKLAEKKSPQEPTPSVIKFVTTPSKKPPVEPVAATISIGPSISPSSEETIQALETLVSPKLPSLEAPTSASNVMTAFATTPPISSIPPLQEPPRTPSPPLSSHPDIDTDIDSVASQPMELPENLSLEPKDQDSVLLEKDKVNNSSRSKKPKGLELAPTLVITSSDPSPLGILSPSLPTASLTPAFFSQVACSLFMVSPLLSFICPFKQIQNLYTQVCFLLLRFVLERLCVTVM
# In short: as §1
# ETV2 = biological target: T10, ETV2 (Homo sapiens, UniProt O00321 1-342); details: protein: recombinant; tags: N-terminal GST; dsDNA, one strand shown
# T10 sequence: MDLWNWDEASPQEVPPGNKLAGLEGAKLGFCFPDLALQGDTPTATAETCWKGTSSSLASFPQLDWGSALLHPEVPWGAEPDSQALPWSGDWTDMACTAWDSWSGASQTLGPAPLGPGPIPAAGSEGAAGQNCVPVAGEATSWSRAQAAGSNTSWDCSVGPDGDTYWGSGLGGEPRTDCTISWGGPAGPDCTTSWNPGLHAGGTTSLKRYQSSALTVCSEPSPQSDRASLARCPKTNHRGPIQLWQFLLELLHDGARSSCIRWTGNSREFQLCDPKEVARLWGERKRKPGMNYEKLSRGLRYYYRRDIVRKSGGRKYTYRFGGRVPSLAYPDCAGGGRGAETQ
# In short: as §1
# ELF3 = biological target: T11, ELF3 (Homo sapiens, UniProt P78545 1-371); details: protein: recombinant; tags: N-terminal GST; dsDNA, one strand shown
# T11 sequence: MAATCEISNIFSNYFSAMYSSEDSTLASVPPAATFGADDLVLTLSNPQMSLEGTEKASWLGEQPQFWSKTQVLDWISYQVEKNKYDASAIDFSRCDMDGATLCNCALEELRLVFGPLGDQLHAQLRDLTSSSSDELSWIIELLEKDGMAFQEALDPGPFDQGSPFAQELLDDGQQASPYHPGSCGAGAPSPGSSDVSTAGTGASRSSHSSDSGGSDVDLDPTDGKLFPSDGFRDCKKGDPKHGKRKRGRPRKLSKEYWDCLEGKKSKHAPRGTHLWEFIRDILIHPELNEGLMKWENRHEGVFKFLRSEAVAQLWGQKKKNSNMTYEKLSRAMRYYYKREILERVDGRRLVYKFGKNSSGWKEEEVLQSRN
# In short: as §1
# CRX = CRX (Homo sapiens, UniProt O43186 1-299); details: protein: recombinant; tags: N-terminal GST; dsDNA, one strand shown
# Sequence of CRX (O43186 whole entry): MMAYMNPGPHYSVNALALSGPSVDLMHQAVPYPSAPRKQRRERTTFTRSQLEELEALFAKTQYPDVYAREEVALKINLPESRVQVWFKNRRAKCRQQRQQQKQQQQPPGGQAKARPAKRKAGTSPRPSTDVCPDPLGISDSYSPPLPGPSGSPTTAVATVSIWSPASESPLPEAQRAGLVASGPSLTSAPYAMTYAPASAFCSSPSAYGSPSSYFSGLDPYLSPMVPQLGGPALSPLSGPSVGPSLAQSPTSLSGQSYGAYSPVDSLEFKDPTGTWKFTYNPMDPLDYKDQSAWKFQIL
# In short: as §1
# ETV1 = ETV1 (Homo sapiens, UniProt P50549 1-477); details: protein: recombinant; tags: N-terminal GST; dsDNA, one strand shown
# Sequence of ETV1 (P50549 whole entry): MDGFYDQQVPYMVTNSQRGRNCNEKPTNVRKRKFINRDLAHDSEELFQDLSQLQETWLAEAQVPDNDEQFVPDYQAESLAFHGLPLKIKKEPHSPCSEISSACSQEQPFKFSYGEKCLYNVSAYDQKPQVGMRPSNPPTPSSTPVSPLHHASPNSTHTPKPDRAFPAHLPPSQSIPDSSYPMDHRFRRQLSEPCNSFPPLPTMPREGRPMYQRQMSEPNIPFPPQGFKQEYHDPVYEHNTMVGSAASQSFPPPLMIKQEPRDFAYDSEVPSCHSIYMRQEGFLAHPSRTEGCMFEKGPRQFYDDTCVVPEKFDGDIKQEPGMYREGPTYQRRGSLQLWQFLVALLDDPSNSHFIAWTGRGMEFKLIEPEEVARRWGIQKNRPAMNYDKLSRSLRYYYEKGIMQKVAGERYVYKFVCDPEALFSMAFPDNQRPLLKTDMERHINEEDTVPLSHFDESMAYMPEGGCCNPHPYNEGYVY
# In short: as §1
sequence,measurement,setting,value
ATTCGC,binding signal,FLI1,"1.18 fold enrichment (6-mer frequency, TF over GST control)"
same,binding signal,ELK1,"1.15 fold enrichment (6-mer frequency, TF over GST control)"
same,binding signal,GABPA,"1.25 fold enrichment (6-mer frequency, TF over GST control)"
same,binding signal,ERG,"1.25 fold enrichment (6-mer frequency, TF over GST control)"
same,binding signal,ELF1,"1.15 fold enrichment (6-mer frequency, TF over GST control)"
same,binding signal,EHF,"1.18 fold enrichment (6-mer frequency, TF over GST control)"
same,binding signal,SPI1,"1.21 fold enrichment (6-mer frequency, TF over GST control)"
same,binding signal,SPIB,"1.33 fold enrichment (6-mer frequency, TF over GST control)"
same,binding signal,ELK3,"1.06 fold enrichment (6-mer frequency, TF over GST control)"
same,binding signal,FEV,"1.24 fold enrichment (6-mer frequency, TF over GST control)"
same,binding signal,ETV5,"1.13 fold enrichment (6-mer frequency, TF over GST control)"
same,binding signal,HSF1,"1.47 fold enrichment (6-mer frequency, TF over GST control)"
same,binding signal,SPIC,"1.39 fold enrichment (6-mer frequency, TF over GST control)"
same,binding signal,ELF4,"1.11 fold enrichment (6-mer frequency, TF over GST control)"
same,binding signal,ELK4,"1.1 fold enrichment (6-mer frequency, TF over GST control)"
same,binding signal,ETV2,"1.29 fold enrichment (6-mer frequency, TF over GST control)"
same,binding signal,ELF3,"1.27 fold enrichment (6-mer frequency, TF over GST control)"
same,binding signal,CRX,"1.26 fold enrichment (6-mer frequency, TF over GST control)"
same,binding signal,ETV1,"1.11 fold enrichment (6-mer frequency, TF over GST control)"
